The list is not random: actives were taken first. Their share in the collection is about 0.43%.
aGlu spleen mod: qHTS Assay for Inhibitors and Activators of Human alpha-Glucosidase From Spleen Homogenate | Lysosomal alpha-glucosidase (Homo sapiens), P10253 | human spleen homogenate, 4-MU-alpha-glucoside fluorescence | Potency, µM (top dose mostly 79.9 µM), usual class: inhibitors | hit rate 0.006% among 240,000
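AC50 values come from Hill-equation fits of concentration-response data, normalized to no-enzyme and full-activity controls. Enzyme source: 1 ug human spleen homogenate; 1 mM fluorogenic 4-MU glucoside, pH 5.0 citrate buffer, 37 C, 40 min.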
GLA spleen mod: qHTS Assay for Inhibitors and Activators of Human alpha-Galactosidase From Spleen Homogenate; hit rate 0.008% among 240,000; Alpha-galactosidase A (Homo sapiens), P06280; human spleen homogenate, 4MU-alpha-Gal fluorescence, 40 min; Potency, µM (series often up to 80 µM), actives largely listed as inhibitors; AID 2107, 2009
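Human spleen homogenate (1 ug) was the enzyme source, with 4-methylumbelliferyl-alpha-D-galactopyranoside (1 mM final) in pH 5.0 citrate buffer with 0.01% Tween-20. Compounds were titrated; after 40 min at 37C, NaOH/glycine stop, 4-MU fluorescence read; AC50 from Hill fits.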
GAA inhib: qHTS Assay for Inhibitors of Human alpha-Glucosidase as a Potential Chaperone Treatment of Pompe Disease; purified human GAA, 4-MU-alpha-glucoside fluorescence; AID 1466, 2008; Lysosomal alpha-glucosidase (Homo sapiens), P10253; Potency, µM (highest dose often 76.9 µM), hits mostly inhibitors; hit rate 0.005% among 200,000
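Endpoint fluorogenic read: 20 min room-temperature reaction of 4 nM human alpha-glucosidase with 400 uM 4-methylumbelliferyl-alpha-D-pyranoside, pH 5.0, quenched with 1M NaOH/1M glycine pH 10. AC50 from Hill modeling.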
GLA inh pH 4.5: qHTS Assay for Inhibitors of Human alpha-Galactosidase at pH 4.5; activity change, negative = inhibition, % at 105 µM; 230,000 tested, under 10 active; purified enzyme, 4-MU-alpha-Gal fluorescence, pH 4.5
Target sequence (P06280 whole entry, looked up): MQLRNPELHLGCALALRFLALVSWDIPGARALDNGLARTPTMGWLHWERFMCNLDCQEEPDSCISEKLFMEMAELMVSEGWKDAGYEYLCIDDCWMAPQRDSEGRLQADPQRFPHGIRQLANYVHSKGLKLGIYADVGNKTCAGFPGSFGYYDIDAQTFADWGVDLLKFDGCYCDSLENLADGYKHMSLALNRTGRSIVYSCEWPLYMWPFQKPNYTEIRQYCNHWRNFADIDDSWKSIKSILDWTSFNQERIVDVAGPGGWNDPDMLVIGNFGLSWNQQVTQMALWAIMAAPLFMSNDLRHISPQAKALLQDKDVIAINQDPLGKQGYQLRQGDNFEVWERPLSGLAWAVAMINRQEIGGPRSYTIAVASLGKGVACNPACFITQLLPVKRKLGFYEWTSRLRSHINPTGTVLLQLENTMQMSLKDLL
GAA glycogen: qHTS Assay for Inhibitors and Activators of Human alpha-Glucosidase Cleavage of Glycogen; Potency, µM (series often up to 76.4 µM), actives largely listed as inhibitors; hit rate 0.38% among 300,000; AID 2100, 2009; recombinant GAA, glycogen substrate, Amplex Red glucose oxidase fluorescence; Lysosomal alpha-glucosidase (Homo sapiens), P10253;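 also: the screen sought inhibitors and activators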
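Recombinant human enzyme (4 nM); glycogen substrate; 37 C, 40 min, pH 5.0. Readout: coupled glucose oxidase/Amplex Red fluorescence.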
N370S GC: qHTS Assay for Inhibitors and Activators of N370S glucocerebrosidase as a Potential Chaperone Treatment of Gaucher Disease; N370S GC spleen homogenate, 4MU-glucoside fluorescence; Potency, µM (titrated, usually from 59.4 µM), actives largely listed as inhibitors; AID 2101, 2009; Lysosomal acid glucosylceramidase (Homo sapiens), P04062; hit rate 0.092% among 330,000
Numbers stand for hits; 0 = inactive; ? = inconclusive; - = not tested or not shown; [ ] = dose if it differs, or a comment. Calls follow the shape of the dose curve; as a rule, active = well fitted curve in the direction sought with a large enough effect; inconclusive = small, poorly fitted or top-dose-only effect, or another doubt; inactive = no such curve, though single readings can be large; an effect the other way counts as inactive or inconclusive.

SMILES | aGlu spleen mod | GLA spleen mod | GAA inhib | GLA inh pH 4.5 | GAA glycogen | N370S GC
C/C=C\C1=C(CO)C(=O)[C@@H]2OC2C1=O (stereo partly specified) | 0[17.4 µM] | 0[17.5 µM] | - | - | - | 0[12.8 µM]
Cc1cccc(CNc2ccnc(-c3ccccc3Cl)n2)c1 | 0 | 0 | - | - | - | 7.08µM
CCOc1ccc(N2C(=O)CC(N3CCc4ccccc43)C2=O)cc1 (stereo unspecified) | 0 | 0 | 0 | 0 | 14µM | 0[12.8 µM]
CCOC(=O)Nc1c(C(=O)OC)[nH]c2cc(OC)ccc12 | 0 | 0 | 0 | 0 | 0 | 0
N#Cc1c(Cl)cccc1N1CCCC1 | 0 | 0 | 0 | 0 | 0 | 0
COc1cc(/C=N\NC(=O)c2c(C)nc3cc(C)ccn23)ccc1O | ? | 0 | 0 | 0 | 11.1µM | ?
CCCn1c(C(CO)Nc2nc(-c3cccc(Br)c3)cs2)nc2ccccc21 (stereo unspecified) | - | - | - | - | 0 | 1.78µM
CCOC(=O)Cc1csc(NC(=O)NC2(C(F)(F)F)Oc3ccc(Cl)cc3O2)n1 (stereo unspecified) | 0 | 0 | 0 | 0 | 11.1µM | 0
COc1ccc(C2CC(=O)Oc3c(C(CCN4CCOCC4)c4ccc5c(c4)OCO5)c(OC)cc(OC)c32)cc1 (stereo unspecified) | 0 | 0 | - | - | - | ?
COc1cc(/C=N/n2c(-c3ccccc3)n[nH]c2=S)cc(OC)c1O | 0 | 0 | - | 0 | ? | 0
COc1cccc(C2=Nn3c(nnc3-c3cc(OC)cc(OC)c3)SC2)c1 | 0 | 0 | - | - | - | 0
CN(C)S(=O)(=O)c1cc(NC(=O)CN2CCN(c3ccc(O)cc3)CC2)ccc1Cl | - | 0 | 0 | 0 | 7.1µM | 0
C[C@H](NC(=O)[C@@H](N)Cc1ccc(O)cc1)C(=O)NCC(=O)N[C@H]1CSSC[C@@H](C(=O)O)NC(=O)[C@H](CO)NC(=O)[C@H]([C@@H](C)O)NC(=O)[C@H](Cc2ccccc2)NC(=O)[C@H]([C@@H](C)O)NC(=O)[C@H](CCCCN)NC(=O)[C@H](Cc2c[nH]c3ccccc23)NC(=O)[C@H](Cc2ccccc2)NC(=O)[C@H](Cc2ccccc2)NC(=O)[C@H](CC(N)=O)NC(=O)[C@H](CCCCN)NC1=O | 0 | 0 | - | - | - | 0
CCC(=O)NC1CCc2cccc(OC)c2C1 (stereo unspecified) | 0 | 0 | - | - | - | 0
Cc1cc(NC(=O)CCS(=O)(=O)c2ccc3c(c2)NC(=O)C(C)S3)ccc1Br (stereo unspecified) | - | - | - | - | - | 8.91µM
CCOc1ccc(S(=O)(=O)Nc2ccccc2SC)cc1 | 0 | 0 | 0 | 0 | 0 | 0
CCC(C=C[C@@H]1OC(=O)C=C[C@H]1C)=C[C@H](C)CC=CC(C)=C[C@@H](C)C(=O)[C@@H](C)[C@H](O)[C@@H](C)CC(C)=CC(=O)O | 0[3.15 µM] | 0[3.15 µM] | - | 0 | - | 0[2.35 µM]
CCOc1ccc(N(CC(=O)NCc2ccc(OC)cc2)S(=O)(=O)c2c(C)[nH]c(=O)[nH]c2=O)cc1 | - | - | - | - | 0 | 11µM
CN=c1scc(-c2ccc(F)cc2)n1/N=C/c1ccc(O)c(O)c1 | 0 | 0 | 0 | 0 | 5.6µM | 0
COc1ccc(NC(=S)N(CCCN2CCOCC2)Cc2cn(C)c3ccccc23)cc1OC | 0 | 0 | 0 | 0 | ? | ?
Oc1ccccc1/C=N/Nc1cccc2cccnc12 | 0 | 0 | 0 | 0 | 7.94µM | 0
CCOC(=O)N1CCN(/[N+]([O-])=N/Oc2ccc([N+](=O)[O-])cc2[N+](=O)[O-])CC1 | 0 | 0 | - | - | - | 0
Oc1cnn(-c2ccccc2)c1 | 0 | 0 | 0 | 0 | 20µM | 0
Cc1noc(C)c1-c1ccc2ncnc(NCc3cccn3C)c2c1 | 0 | 0 | - | - | - | 0
O=C(/C=C/c1ccc(I)cc1)c1ccc(B(O)O)cc1 | 0 | 0 | - | - | - | 0
SMILES | aGlu spleen mod | GLA spleen mod | GAA inhib | GLA inh pH 4.5 | GAA glycogen | N370S GC
Cc1ccc(N/C=C2/Sc3ccccc3NC2=O)cc1 | 0 | 0 | 0 | 0 | ? | 0
CCn1c(SCC(=O)c2ccc(O)c(O)c2)nnc1-c1ccc(C)cc1 | 0 | 0 | 0 | 0 | 12µM | 0
COc1ccccc1CNc1nc(-c2ccc3c(c2)OCO3)nc2ccccc12 | 0 | 0 | - | - | - | 15.8µM
COc1cc(SC)ccc1C(=O)N1CCN(c2ccc(O)cc2)CC1 | 0 | 0 | 0 | 0 | 3.98µM | 0
Oc1ccccc1Nc1nc(NCc2ccco2)c2ccccc2n1 | 0 | 0 | - | 0 | 11µM | ?
Oc1ccc(-c2nc3ncccn3c2Nc2ccc3c(c2)OCO3)cc1 | 0 | 0 | 0 | 0 | 25µM | 0
CSCC[C@H](NC(=O)CNC(=O)CNC(=O)[C@H](CO)NC(=O)[C@H](CCCNC(=N)N)NC(=O)[C@H](CO)NC(=O)[C@H](CC(C)C)NC(=O)[C@H](CC(C)C)NC(=O)CNC(=O)[C@H](C)NC(=O)[C@H](CC(C)C)NC(=O)[C@H](CCCNC(=N)N)NC(=O)[C@H](Cc1cnc[nH]1)NC(=O)[C@@H](NC(=O)[C@@H](N)C(C)C)[C@@H](C)O)C(=O)N[C@H](C(=O)N[C@@H](CCCCN)C(=O)N[C@@H](CO)C(=O)N[C@@H](CC(N)=O)C(=O)N[C@@H](Cc1ccccc1)C(=O)N[C@H](C(=O)N1CCC[C@H]1C(=O)N[C@H](C(=O)N[C@@H](CC(N)=O)C(=O)N[C@H](C(=O)NCC(=O)N[C@@H](CO)C(=O)N[C@@H](CCCCN)C(=O)N[C@@H](C)C(=O)N[C@@H](Cc1ccccc1)C(N)=O)C(C)C)[C@@H](C)O)C(C)C)C(C)C | 0 | 0 | - | - | - | 0
CN(C)c1cc(Cl)c2nonc2c1N | 0 | 0 | - | 0 | 12.6µM | 0
C=CCc1c(C)nc(-c2ccccc2)nc1N/N=C/c1ccccc1 | 0 | 0 | 0 | 0 | 0 | 15.8µM
